“And” between values parts separate entries of the source, which are not always exact repeats. Identical values can stand only once. In all, about 5,500 compounds went through this assay and about 2,000 (36%) were called active. Inconclusive results (about 18%) are left out. Cut-off read from the data, not from the text of the source: active = normalized growth mostly below about 0.91 (no sharp cut-off); inconclusive = no clear call, values can overlap the other calls; inactive = mostly above about 0.92. Some of the results follow.
Test: chemical genetic growth profiling, strain panel (AID 1159580);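 note: tested at 20 µM; growth read once vehicle control cultures reached saturation at 30 °C; 1 = growth at the plate median or of vehicle wells; lower values mean less growth of the strain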
Settings: S. cerevisiae deletion strains, growth OD

Measured: normalized growth

CCCCCc1c2c(cc(O)c1C(=O)O)OC(=O)c1c(cc(OC)cc1C(=O)CCCC)O2
inactive: locus YAL021C, strain ccr4, stronger effect = lower value 0.954 | locus YAL026C, strain drs2, stronger effect = lower value 1.01 | locus YAL030W, strain snc1, stronger effect = lower value 0.993 | locus YBL061C, strain skt5, stronger effect = lower value 0.999 | locus YBR009C, strain hhf1, stronger effect = lower value 1.01 | locus YBR021W, strain FUR4, stronger effect = lower value 1.02 | locus YBR023C, strain chs3, stronger effect = lower value 1 | locus YBR171W, strain sec66, stronger effect = lower value 1 | locus YBR229C, strain ROT2, stronger effect = lower value 0.935 | locus YBR231C, strain swc5, stronger effect = lower value 0.988 | locus YBR279W, strain paf1, stronger effect = lower value 1.01 | locus YCL011C, strain gbp2, stronger effect = lower value 0.997 | locus YCL016C, strain dcc1, stronger effect = lower value 0.994 | locus YCL029C, strain bik1, stronger effect = lower value 0.989 | locus YCL069W, strain vba3, stronger effect = lower value 1.03 | locus YCR088W, strain abp1, stronger effect = lower value 1 | locus YDL005C, strain med2, stronger effect = lower value 0.977 | locus YDL035C, strain GPR1, stronger effect = lower value 0.945 | locus YDL040C, strain nat1, stronger effect = lower value 0.994 | locus YDL074C, strain BRE1, stronger effect = lower value 0.982 | locus YDL101C, strain DUN1, stronger effect = lower value 0.998 | locus YDL185W, strain tfp1, stronger effect = lower value 0.968 | locus YDL192W, strain arf1, stronger effect = lower value 0.968 | locus YDR001C, strain nth1, stronger effect = lower value 1 | locus YDR069C, strain doa4, stronger effect = lower value 0.985 | locus YDR101C, strain arx1, stronger effect = lower value 0.961 | locus YDR137W, strain rgp1, stronger effect = lower value 0.941 | locus YDR150W, strain NUM1, stronger effect = lower value 0.99 | locus YDR159W, strain sac3, stronger effect = lower value 0.994 | locus YDR162C, strain NBP2, stronger effect = lower value 0.955 | locus YDR195W, strain ref2 0.977 | locus YDR297W, strain sur2, stronger effect = lower value 0.995 | locus YDR318W, strain mcm21, stronger effect = lower value 0.99 | locus YDR334W, strain swr1, stronger effect = lower value 1.01 | locus YDR335W, strain msn5, stronger effect = lower value 1 | locus YDR388W, stronger effect = lower value 0.997 | locus YDR392W, strain spt3, stronger effect = lower value 0.988 | locus YDR502C, strain sam2, stronger effect = lower value 1.03 | locus YEL003W, strain gim4, stronger effect = lower value 1.01 | locus YEL037C, strain rad23, stronger effect = lower value 1.01 | locus YEL061C, strain CIN8 (second series), stronger effect = lower value 1.02 | locus YER015W, strain faa2, stronger effect = lower value 1 | locus YER016W, strain bim1, stronger effect = lower value 0.989 | locus YER110C, stronger effect = lower value 0.973 | locus YER111C, strain swi4, stronger effect = lower value 0.995 | locus YER155C, strain BEM2 (second series), stronger effect = lower value 0.998 | locus YER155C, strain BEM2, stronger effect = lower value 1.01 | locus YER167W, strain BCK2, stronger effect = lower value 0.985 | locus YFR010W, strain ubp6, stronger effect = lower value 1 | locus YGL078C, strain dbp3, stronger effect = lower value 0.977 | locus YGL086W, strain mad1, stronger effect = lower value 1 | locus YGL167C, strain pmr1, stronger effect = lower value 0.977 | locus YGL173C, strain kem1, stronger effect = lower value 0.991 | locus YGL227W, strain vid30, stronger effect = lower value 1.03 | locus YGL240W, strain doc1, stronger effect = lower value 0.964 | locus YGL248W, strain PDE1, stronger effect = lower value 0.99 | locus YGL253W, strain hxk2, stronger effect = lower value 1.01 | locus YGR135W, strain pre9, stronger effect = lower value 1.04 | locus YGR252W, strain gcn5, stronger effect = lower value 1.01 | locus YHR013C, strain ard1, stronger effect = lower value 0.989 | locus YHR027C, strain rpn1, stronger effect = lower value 1.01 | locus YHR030C, strain SLT2, stronger effect = lower value 0.961 | locus YHR079C, strain IRE1 (second series), stronger effect = lower value 0.988 | locus YHR079C, strain IRE1, stronger effect = lower value 0.959 | locus YHR094C, strain hxt1, stronger effect = lower value 0.983 | locus YHR129C, strain ARP1, stronger effect = lower value 0.993 | locus YHR142W, strain chs7, stronger effect = lower value 1.02 | locus YHR200W, strain rpn10, stronger effect = lower value 0.987 | locus YIL066C, strain RNR3, stronger effect = lower value 0.978 | locus YIL073C, strain SPO22, stronger effect = lower value 0.97 | locus YIL125W, strain kgd1, stronger effect = lower value 0.991 | locus YIR030C, strain dcg1, stronger effect = lower value 0.986 | locus YJL092W, strain hpr5, stronger effect = lower value 1.01 | locus YJL095W, strain BCK1 (second series), stronger effect = lower value 0.997 | locus YJL095W, strain BCK1, stronger effect = lower value 1.06 and 0.972 | locus YJL115W, strain asf1, stronger effect = lower value 0.982 | locus YJL129C, strain trk1, stronger effect = lower value 1.02 | locus YJL134W, strain LCB3, stronger effect = lower value 0.977 | locus YJL154C, strain vps35, stronger effect = lower value 0.996 | locus YJL164C, strain tpk1, stronger effect = lower value 0.995 | locus YJL166W, strain qcr8, stronger effect = lower value 0.979 | locus YJL168C, strain set2, stronger effect = lower value 0.991 | locus YJL187C, strain SWE1 (second series), stronger effect = lower value 1.01 | locus YJL187C, strain SWE1, stronger effect = lower value 1 | locus YJR043C, strain POL32, stronger effect = lower value 0.941 | locus YJR066W, strain TOR1, stronger effect = lower value 0.961 | locus YJR075W, strain HOC1, stronger effect = lower value 0.993 | locus YKL009W, strain mrt4, stronger effect = lower value 0.971 | locus YKL068W, stronger effect = lower value 0.995 | locus YKL085W, strain MDH1 (second series), stronger effect = lower value 0.995 | locus YKL085W, strain MDH1, stronger effect = lower value 0.995 | locus YKL160W, strain elf1, stronger effect = lower value 1.01 | locus YKR001C, strain vps1, stronger effect = lower value 0.985 | locus YKR026C, strain gcn3, stronger effect = lower value 0.998 | locus YKR091W, strain srl3, stronger effect = lower value 0.997 | locus YLL001W, strain dnm1, stronger effect = lower value 1.01 | locus YLL026W, stronger effect = lower value 0.995 | locus YLL041C, strain sdh2, stronger effect = lower value 0.986 | locus YLR027C, strain aat2, stronger effect = lower value 1.01 | locus YLR039C, strain RIC1, stronger effect = lower value 0.955 | locus YLR058C, strain SHM2, stronger effect = lower value 0.97 | locus YLR102C, strain apc9, stronger effect = lower value 0.979 | locus YLR113W, strain HOG1, stronger effect = lower value 0.929 | locus YLR221C, strain rsa3, stronger effect = lower value 0.99 | locus YLR258W, strain gsy2, stronger effect = lower value 1.01 | locus YLR262C, strain YPT6 (second series), stronger effect = lower value 0.993 | locus YLR262C, strain YPT6, stronger effect = lower value 0.967 | locus YLR268W, strain sec22, stronger effect = lower value 0.972 | locus YLR320W, strain mms22, stronger effect = lower value 0.979 | locus YLR342W, strain FKS1, stronger effect = lower value 0.981 | locus YLR357W, strain rsc2, stronger effect = lower value 0.923 | locus YLR370C, strain arc18, stronger effect = lower value 0.997 | locus YLR371W, strain rom2, stronger effect = lower value 0.981 | locus YLR384C, strain iki3, stronger effect = lower value 0.995 | locus YLR418C, strain cdc73, stronger effect = lower value 1.04 | locus YML016C, strain PPZ1, stronger effect = lower value 0.96 | locus YML032C, strain rad52, stronger effect = lower value 0.996 | locus YML120C, strain ndi1, stronger effect = lower value 0.995 | locus YML124C, strain tub3, stronger effect = lower value 0.995 | locus YMR058W, strain fet3, stronger effect = lower value 0.987 | locus YMR078C, strain ctf18, stronger effect = lower value 0.983 | locus YMR125W, strain sto1, stronger effect = lower value 0.996 | locus YMR129W, stronger effect = lower value 1.01 | locus YMR205C, strain PFK2, stronger effect = lower value 0.992 | locus YMR223W, strain ubp8, stronger effect = lower value 1.01 | locus YMR231W, strain pep5, stronger effect = lower value 0.994 | locus YMR307W, strain GAS1, stronger effect = lower value 1.03 | locus YNL067W, strain RPL9B, stronger effect = lower value 0.999 | locus YNL071W, strain lat1, stronger effect = lower value 1 | locus YNL153C, strain GIM3, stronger effect = lower value 1.02 | locus YNL183C, strain NPR1, stronger effect = lower value 0.937 | locus YNL209W, strain ssb2, stronger effect = lower value 1.01 | locus YNL233W, strain BNI4, stronger effect = lower value 1.03 | locus YNL248C, strain rpa49, stronger effect = lower value 0.993 | locus YNL250W, strain rad50, stronger effect = lower value 0.991 | locus YNL271C, strain bni1, stronger effect = lower value 0.99 | locus YNL298W, strain CLA4, stronger effect = lower value 0.959 | locus YNL307C, strain MCK1, stronger effect = lower value 1 | locus YNL322C, strain KRE1 (second series), stronger effect = lower value 0.998 | locus YNL322C, strain KRE1, stronger effect = lower value 0.986 | locus YNR049C, strain mso1, stronger effect = lower value 0.982 | locus YNR052C, strain pop2, stronger effect = lower value 1.01 | locus YOL012C, strain htz1 1.1 | locus YOL147C, strain pex11, stronger effect = lower value 0.993 | locus YOR001W, strain rrp6, stronger effect = lower value 1 | locus YOR061W, strain CKA2, stronger effect = lower value 0.942 | locus YOR069W, strain VPS5, stronger effect = lower value 0.993 | locus YOR070C, strain gyp1, stronger effect = lower value 0.999 | locus YOR080W, strain dia2, stronger effect = lower value 0.99 | locus YOR083W, strain WHI5, stronger effect = lower value 0.991 | locus YOR106W, strain vam3, stronger effect = lower value 0.995 | locus YOR136W, strain idh2, stronger effect = lower value 1 | locus YOR144C, strain elg1, stronger effect = lower value 0.983 | locus YOR184W, strain ser1, stronger effect = lower value 0.951 | locus YOR231W, strain MKK1, stronger effect = lower value 0.983 | locus YOR265W, strain rbl2, stronger effect = lower value 0.991 | locus YOR270C, strain vph1, stronger effect = lower value 1.02 | locus YOR290C, strain snf2, stronger effect = lower value 1.02 | locus YOR316C, strain cot1, stronger effect = lower value 1 | locus YPL051W, strain arl3, stronger effect = lower value 1 | locus YPL078C, strain atp4, stronger effect = lower value 0.992 | locus YPL106C, strain sse1, stronger effect = lower value 0.951 | locus YPL240C, strain hsp82, stronger effect = lower value 0.998 | locus YPL241C, strain CIN2, stronger effect = lower value 0.991 | locus YPL256C, strain CLN2, stronger effect = lower value 0.989 | locus YPR119W, strain clb2, stronger effect = lower value 1 | locus YPR141C, strain kar3, stronger effect = lower value 0.987 | locus YPR163C, strain tif3, stronger effect = lower value 0.984 | locus YPR167C, strain met16, stronger effect = lower value 1 | strain wtn01, stronger effect = lower value 0.96

Reference: PubChem BioAssay AID1159580 (chemical genetic matrix, 2015)
